Experimental findings from PubChem BioAssay (NCATS) are described below.

Results filed as inconclusive are left out. Calls of active or inactive are those of the source. Unless noted, calls follow the shape of the full dose curve.

Experiment [1] has as its target Lysosomal acid glucosylceramidase (Homo sapiens) (UniProt P04062). Nature of the experiment: Glucocerebrosidase-p2 (AID 348; in the data active = potency below about 10 µM; also: potency is read from the fitted curve at half-maximal effect). As to conditions: purified GBA, blue fluorogenic substrate, 40 min. Put shortly: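 Normal human glucocerebrosidase (0.2 nM) with blue fluorogenic substrate (80 uM final) in citrate/phosphate pH 5.9 with 10mM sodium taurocholate, 0.01% tween-20; 40 min RT, NaOH/glycine stop; fluorescence Ex 365/Em 440; AC50 from a titration from 0.6 nM upwards.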

A short description of experiment [2]: AP1 Signaling Pathway (AID 357; active = well fitted curve in either direction with a large enough effect, not every such curve was filed as active;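 also: ME-180 reporter cells stimulated with EGF at its EC50 level; % is scaled to controls: 0 for no effect and ±100 for the full control effect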). As to conditions: ME-180 AP-1-bla reporter, EGF-induced, beta-lactamase ratio, 5 h; at 7.69 µM (top of the series) unless noted. Put shortly: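 Beta-lactamase reporter under AP-1 response element, ME-180 background. Stimulus: EC50 EGF. Compound exposure 5 h, 37 °C. Detection: CCF4, 2.5 h RT, 460/530 nm. Values: AC50 from titration.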

Experiment [3] has as its target Cytochrome P450 1A2 (Homo sapiens) (UniProt P05177). Briefly: p450-cyp1a2 (AID 410). Also: potency is read from the fitted curve at half-maximal effect.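 As to activity change, negative = inhibition: -100% = full effect of reference inhibitor.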 Conditions: recombinant CYP1A2, luciferin-ME demethylation, luminescence; series mostly up to 57 µM. In short, it runs like this: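 O-Demethylation of luciferin 6' methyl ether by human CYP1A2 is monitored as luciferase luminescence. Substrate sits at Km (100uM); enzyme is 20nM. Values are scaled to 57 uM furafylline as maximal inhibition.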

Experiment [4] can be described thus: Stat Signaling Pathway (AID 446; active = well fitted curve in either direction with a large enough effect, not every such curve was filed as active;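 also: ME-180 cervical cancer cells given 40 pM IL-6 alongside compound; SIE-controlled beta-lactamase reporter measured as 460/530 nm FRET emission ratio; % is scaled to controls: 0 for no effect and ±100 for the full control effect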). Conditions: ME-180 SIE beta-lactamase reporter, IL-6 stimulated, 5 h; at 7.69 µM (top of the series) unless noted. Put shortly: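 Emission at 460 and 530 nm (excitation 405 nm) reports SIE-controlled beta-lactamase in ME-180 cells. Cells received compound with 40 pM IL-6 for 5 hrs at 37 C; data scaled between 300 pM IL-6 and 125 nM JAK-inhibitor controls.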

Experiment [5] addresses Glucocorticoid receptor (Homo sapiens) (UniProt P04150). Nature of the experiment: GR-EFC Redistribution (AID 451). Also: potency is read from the fitted curve at half-maximal effect. Conditions: CHO-K1 GR-EFC translocation, beta-gal luminescence, 2 h. Put shortly:
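CHO-K1 cells stably expressing nuclear-localized β-gal enzyme acceptor and GR fused C-terminally to the enzyme donor fragment; ligand-driven nuclear translocation restores β-gal by complementation. Compounds titrated up to 46 uM final, 2 h at 37 °C; luminescence read.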

In experiment [6] the target is Mitogen-activated protein kinase 10 (Mus musculus) (UniProt Q61831). Nature of the experiment: JNK3 AlphaScreen Assay (AID 530; active = well fitted curve in either direction with a large enough effect, not every such curve was filed as active;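 also: kinase came from lysate of stimulated human HepG2 cells; % is scaled to controls: 0 for no effect and ±100 for the full control effect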). Conditions: JNK3 lysate, c-Jun phosphorylation; series mostly up to 57.1 µM. Put shortly: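 Phosphorylation of biotinylated GST-cJun(1-79) at Ser73 is measured by AlphaScreen proximity luminescence. Enzyme is JNK3 in HepG2 lysates activated with interleukin-1beta and tumor necrosis factor alpha; ATP is 10 uM final.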
For orientation: Bead proximity is the source of the signal in Alpha formats.

In experiment [7] the target is 3',5'-cyclic-AMP phosphodiesterase 4B (Homo sapiens) (UniProt Q07343). Briefly: qHTS Assay for Inhibitors of PDE-IV (AID 607; active = well fitted activation curve with a large enough effect in the main read-out, with a control signal flat, not every such curve was filed as active; also: % of control where 0% means no effect). Conditions: HEK293 ACTOne CNG channel cells, membrane potential fluorescence; series mostly up to 22.9 µM. Put shortly:
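The readout is membrane depolarisation from a cAMP-sensing CNG channel, detected with a potential dye at ex 535/em 590. Cells were HEK293-derived (endogenous PDE-IV) at 1000 cells/well, titrated up to 22.9 uM final.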
A general note: qHTS replaces the single test concentration by a dilution series.

Experiment [8] has as its target Cytochrome P450 3A4 (Homo sapiens) (UniProt P08684). Nature of the experiment: qHTS Assay for Inhibitors and Substrates of Cytochrome P450 3A4 (AID 884; active = well fitted curve in the direction sought with a large enough effect; an effect the other way counts as inactive or inconclusive; also: nearly all actives have a fitted effect of over 50% in size; also: potency is read from the fitted curve at half-maximal effect). Conditions: recombinant CYP3A4, Luciferin-PPXE luminescence; series mostly up to 57.1 µM. Put shortly: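 Luminescent readout of luciferin produced by CYP3A4 (20 nM) dealkylation of Luciferin-PPXE, 25 uM (its KM). NADPH-driven reaction ran 60 min at RT after 10 min compound preincubation; data scaled to 57 uM ketoconazole as 100% inhibition.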

The target is the same in experiment [9]. Briefly: qHTS Assay for Activators of Cytochrome P450 3A4 (AID 885; active = well fitted curve in the direction sought with a large enough effect; an effect the other way counts as inactive or inconclusive; also: nearly all actives have a fitted effect of over 65% in size; also: potency is read from the fitted curve at half-maximal effect). As to conditions: recombinant CYP3A4, Luciferin-PPXE luminescence, 60 min; series mostly up to 57.1 µM. Put shortly:
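Activators are scored by enhanced luminescence from CYP3A4 conversion of luciferin-PPXE (25uM, equal to KM) to luciferin, after 60 min at RT with an NADPH-regenerating system.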

Experiment [10] can be described thus: qHTS Assay for Lipid Storage Modulators (AID 1519). As to conditions: Drosophila S3 cells, BODIPY lipid droplet/cell ratio, laser cytometry, cells loaded with oleic acid; for activity change, negative = inhibition: at 57.5 µM (top of the series). In short, it runs like this:
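Cells seeded at 5,000 per well were treated with compounds over a concentration series and loaded with oleic acid (400 uM, as added). Lipid droplet fluorescence (488 nm excitation, 500-530 nm channel) was read by laser-scanning cytometry and normalized to 20 uM Triacsin C.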

A short description of experiment [11]: Primary qHTS for small molecule stabilizers of the endoplasmic reticulum resident proteome: Secreted ER Calcium Modulated Protein (SERCaMP) assay (AID 1508630; active = well fitted curve in the direction sought with a large enough effect; an effect the other way counts as inactive or inconclusive; also: % is scaled to controls: 0 for no effect and ±100 for the full control effect). Conditions: SH-SY5Y GLuc-SERCaMP (Gaussia luciferase released on ER calcium loss) secretion, thapsigargin, luminescence; series mostly up to 38.4 µM. Put shortly:
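The SH-SY5Y reporter protocol was run at 3 concentrations up to 38.3 uM (primary) or 11 concentrations (follow-up): 16 h compound, 100 nM thapsigargin for 4 h, then extracellular luciferase luminescence.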

Experiment [12] deals with Cytochrome P450 2D6 (Homo sapiens) (UniProt P10635). Briefly: qHTS Assay for Inhibitors and Substrates of Cytochrome P450 2D6 (AID 891; active = well fitted curve in the direction sought with a large enough effect; an effect the other way counts as inactive or inconclusive; also: potency is read from the fitted curve at half-maximal effect; nearly all actives have a fitted effect of over 60% in size). Conditions: recombinant CYP2D6, luciferin-ME EGE luminescence; series mostly up to 57.1 µM. Put shortly:
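Luminescent read-out of luciferin formed by 5 nM human CYP2D6 demethylating 30 uM Luciferin-ME EGE (Km level) over 60 min at room temperature after NADPH regeneration addition. Data normalized to full inhibition by 1.43 uM quinidine.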

A short description of experiment [13]: qHTS Assay for Identification of Small Molecule Agonists for Hypoxia Response Element Signaling Pathway (AID 914; active = well fitted activation curve with a large enough effect in the signal ratio, with a control signal flat, not every such curve was filed as active; the % refers to the signal ratio; also: % of control where 0% means no effect). As to conditions: ME-180 (cervical carcinoma) HRE-bla reporter, beta-lactamase ratio, CoCl2, 17 h; activation: stronger effect = higher value. Put shortly: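 Read-out: CCF4 FRET ratio of 460nm to 530nm emission (excitation 405nm) after 2.5 hours at room temperature, taken from HRE-bla ME-180 cells that had been exposed to compound and EC50 CoCl2 for 17 hours.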

[14] abbreviates: measured here: cell count channel max response.
[15] abbreviates: measured here: lipid channel max response.

Glucocorticoid receptor (Homo sapiens), sequence (P04150 whole entry, looked up, the tested form may be a part): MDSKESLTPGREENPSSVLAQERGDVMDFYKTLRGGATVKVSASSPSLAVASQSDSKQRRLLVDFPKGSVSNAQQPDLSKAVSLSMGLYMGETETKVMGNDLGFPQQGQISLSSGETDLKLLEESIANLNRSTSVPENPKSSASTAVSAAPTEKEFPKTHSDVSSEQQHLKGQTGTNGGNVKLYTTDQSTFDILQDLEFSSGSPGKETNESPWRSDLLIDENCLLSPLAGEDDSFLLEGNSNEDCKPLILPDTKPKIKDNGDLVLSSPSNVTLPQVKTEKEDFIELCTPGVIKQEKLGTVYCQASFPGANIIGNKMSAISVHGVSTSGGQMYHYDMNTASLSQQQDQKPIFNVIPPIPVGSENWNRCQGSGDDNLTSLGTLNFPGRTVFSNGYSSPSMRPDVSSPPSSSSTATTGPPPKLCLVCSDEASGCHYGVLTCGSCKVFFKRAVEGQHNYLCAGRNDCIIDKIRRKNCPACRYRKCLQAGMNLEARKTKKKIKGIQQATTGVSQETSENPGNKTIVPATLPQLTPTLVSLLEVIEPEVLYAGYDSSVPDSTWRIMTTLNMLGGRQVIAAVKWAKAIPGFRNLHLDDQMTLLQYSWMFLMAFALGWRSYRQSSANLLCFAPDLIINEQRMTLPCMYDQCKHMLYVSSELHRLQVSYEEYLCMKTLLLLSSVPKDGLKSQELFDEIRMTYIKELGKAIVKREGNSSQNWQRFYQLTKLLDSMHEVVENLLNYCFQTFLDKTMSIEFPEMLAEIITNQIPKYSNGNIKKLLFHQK
3',5'-cyclic-AMP phosphodiesterase 4B (Homo sapiens), sequence (Q07343 whole entry, looked up): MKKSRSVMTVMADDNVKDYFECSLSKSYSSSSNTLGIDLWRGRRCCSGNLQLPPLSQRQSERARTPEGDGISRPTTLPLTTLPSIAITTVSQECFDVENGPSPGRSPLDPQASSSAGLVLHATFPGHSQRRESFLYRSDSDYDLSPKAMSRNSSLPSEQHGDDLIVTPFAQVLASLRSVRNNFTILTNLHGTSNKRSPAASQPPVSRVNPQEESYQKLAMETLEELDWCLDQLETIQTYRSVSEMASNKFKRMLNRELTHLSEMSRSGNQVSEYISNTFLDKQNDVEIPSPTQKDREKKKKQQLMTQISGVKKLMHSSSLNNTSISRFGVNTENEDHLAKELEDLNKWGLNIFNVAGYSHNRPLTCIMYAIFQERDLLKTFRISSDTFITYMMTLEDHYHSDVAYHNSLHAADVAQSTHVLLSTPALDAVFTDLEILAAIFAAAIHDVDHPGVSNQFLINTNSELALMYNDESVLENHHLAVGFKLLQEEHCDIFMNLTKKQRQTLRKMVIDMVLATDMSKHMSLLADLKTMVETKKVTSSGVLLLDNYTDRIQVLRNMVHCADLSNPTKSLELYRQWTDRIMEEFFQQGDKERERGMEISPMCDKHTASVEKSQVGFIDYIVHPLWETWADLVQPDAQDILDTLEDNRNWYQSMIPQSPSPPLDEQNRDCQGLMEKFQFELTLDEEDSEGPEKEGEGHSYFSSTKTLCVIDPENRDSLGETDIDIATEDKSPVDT
Cytochrome P450 1A2 (Homo sapiens), sequence (P05177 whole entry, looked up): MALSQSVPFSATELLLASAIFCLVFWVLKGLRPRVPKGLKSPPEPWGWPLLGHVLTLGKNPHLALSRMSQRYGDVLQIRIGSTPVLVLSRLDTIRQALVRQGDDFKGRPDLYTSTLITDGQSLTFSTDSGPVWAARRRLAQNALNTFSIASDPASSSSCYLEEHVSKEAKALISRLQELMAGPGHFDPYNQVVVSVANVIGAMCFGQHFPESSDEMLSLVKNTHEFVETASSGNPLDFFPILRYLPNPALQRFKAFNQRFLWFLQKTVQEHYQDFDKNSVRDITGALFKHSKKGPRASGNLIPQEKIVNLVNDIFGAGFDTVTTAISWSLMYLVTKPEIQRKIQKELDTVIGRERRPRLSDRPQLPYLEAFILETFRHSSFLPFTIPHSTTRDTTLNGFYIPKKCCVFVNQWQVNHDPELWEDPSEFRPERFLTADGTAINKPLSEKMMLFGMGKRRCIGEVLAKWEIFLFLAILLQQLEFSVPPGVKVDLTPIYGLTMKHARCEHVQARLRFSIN
Lysosomal acid glucosylceramidase (Homo sapiens), sequence (P04062 whole entry, looked up): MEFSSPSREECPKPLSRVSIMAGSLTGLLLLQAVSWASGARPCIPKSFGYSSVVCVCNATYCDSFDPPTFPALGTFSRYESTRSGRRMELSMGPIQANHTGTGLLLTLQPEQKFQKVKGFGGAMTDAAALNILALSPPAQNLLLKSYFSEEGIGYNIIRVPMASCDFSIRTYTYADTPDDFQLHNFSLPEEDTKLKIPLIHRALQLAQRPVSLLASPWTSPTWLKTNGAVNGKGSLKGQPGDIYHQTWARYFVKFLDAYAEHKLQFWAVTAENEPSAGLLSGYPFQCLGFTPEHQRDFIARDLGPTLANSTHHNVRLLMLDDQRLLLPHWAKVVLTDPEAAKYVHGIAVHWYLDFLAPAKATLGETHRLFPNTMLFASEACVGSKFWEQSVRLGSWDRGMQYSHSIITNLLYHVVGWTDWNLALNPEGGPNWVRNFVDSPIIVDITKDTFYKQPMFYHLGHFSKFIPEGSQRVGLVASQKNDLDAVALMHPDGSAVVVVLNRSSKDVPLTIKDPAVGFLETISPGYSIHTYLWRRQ
Cytochrome P450 3A4 (Homo sapiens), sequence (P08684 whole entry, looked up): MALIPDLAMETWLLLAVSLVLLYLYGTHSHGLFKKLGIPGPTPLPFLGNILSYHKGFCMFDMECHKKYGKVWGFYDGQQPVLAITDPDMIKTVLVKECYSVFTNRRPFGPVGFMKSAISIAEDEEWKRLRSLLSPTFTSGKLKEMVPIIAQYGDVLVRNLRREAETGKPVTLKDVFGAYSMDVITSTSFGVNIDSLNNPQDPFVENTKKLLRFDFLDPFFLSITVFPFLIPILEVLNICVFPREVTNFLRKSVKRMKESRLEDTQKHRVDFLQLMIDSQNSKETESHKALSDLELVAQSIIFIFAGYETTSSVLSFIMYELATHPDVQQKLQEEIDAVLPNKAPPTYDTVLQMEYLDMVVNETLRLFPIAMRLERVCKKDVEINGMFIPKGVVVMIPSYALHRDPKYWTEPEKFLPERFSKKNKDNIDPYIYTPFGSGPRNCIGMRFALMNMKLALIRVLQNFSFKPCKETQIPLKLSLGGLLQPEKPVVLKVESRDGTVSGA
Cytochrome P450 2D6 (Homo sapiens), sequence (P10635 whole entry, looked up): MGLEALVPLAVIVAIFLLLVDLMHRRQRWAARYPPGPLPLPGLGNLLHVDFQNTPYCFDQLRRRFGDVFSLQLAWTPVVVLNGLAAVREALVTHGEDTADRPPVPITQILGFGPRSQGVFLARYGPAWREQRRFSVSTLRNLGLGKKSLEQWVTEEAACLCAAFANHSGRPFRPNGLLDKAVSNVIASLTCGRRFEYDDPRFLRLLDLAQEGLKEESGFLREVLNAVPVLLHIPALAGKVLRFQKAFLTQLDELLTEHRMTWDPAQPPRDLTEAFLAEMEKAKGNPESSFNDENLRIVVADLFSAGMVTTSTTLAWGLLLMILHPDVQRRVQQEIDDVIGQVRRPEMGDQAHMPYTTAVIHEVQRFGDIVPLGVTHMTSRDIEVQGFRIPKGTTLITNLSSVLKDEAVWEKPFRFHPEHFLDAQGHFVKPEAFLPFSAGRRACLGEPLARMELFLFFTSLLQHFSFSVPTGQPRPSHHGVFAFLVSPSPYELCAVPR

Consider `O=C(c1ccncc1)N1CCC2(CC1)CN(Cc1cc(C(F)(F)F)cc(C(F)(F)F)c1)C2`, for which the Potency in [1] was > 11.4 µM (inactive); in [5] it was > 46 µM (inactive); in experiment [8] it was 5.01 µM (active). Moreover, the results for the activity change, negative = inhibition in experiment [2] and in experiment [10] were -5.95% (inactive) and 0.924% (inactive), respectively. Moreover, the Potency result in [3], in experiment [6], in [7] and in experiment [9] was “inactive” each time. Also, the activity, negative = inhibition in [4] is -8.98% (inactive). Moreover, the max response in experiment [10] (setting [14]) worked out at 9.27%; in [10] (setting [15]), 16.4%. Moreover, the outcome in experiment [11] was inactive.
With `COc1ccccc1CN1CCCC2(CCN(C(=O)c3ccncc3)CC2)C1`, the Potency was > 11.4 µM (inactive) in [1]; 20 µM (active) in experiment [3]; > 46 µM (inactive) in experiment [5]; 6.31 µM (active) in [8]; 3.16 µM (active) in experiment [12]. For the same compound, the activity change, negative = inhibition in experiment [2] was -0.588% (inactive); in experiment [10], 1.58% (inactive). The activity, negative = inhibition in [4] was 1.91% (inactive). The Potency entry in experiment [6], in experiment [7] and in experiment [9] was “inactive” each time. Moreover, the activation in experiment [13] is 3.13% (inactive). Moreover, the max response in experiment [10] (setting [14]) was 5.27%; in experiment [10] (setting [15]), 9.4%. Besides, the result in [11] was inactive.
`O=C(c1ccncc1)N1CCC2(CCN(Cc3ccncc3)CC2)CC1`: the values for the Potency in experiment [1] and in [5] were > 11.4 µM (inactive) and > 46 µM (inactive), respectively. The activity change, negative = inhibition was 7.83% (inactive) in experiment [2] and 4.23% (inactive) in experiment [10]. For the same compound, the Potency result in experiment [3], in experiment [6], in experiment [7] and in [9] was “inactive” throughout. Also, the activity, negative = inhibition in experiment [4] was -5.41% (inactive). The figures for the max response in [10] (setting [14]) and in [10] (setting [15]) were 14.3% and 23.1%, respectively. Also, in [11], the outcome was inactive.
For the compound `COCC(=O)N1CCC2(CCCN(c3ccncc3)C2)CC1`, the Potency was > 11.4 µM (inactive) in experiment [1] and > 46 µM (inactive) in experiment [5]. The activity change, negative = inhibition is 3.93% (inactive) in [2] and 3.88% (inactive) in experiment [10]. For the same compound, the Potency entry in experiment [3], in experiment [6], in experiment [7] and in experiment [9] was “inactive” throughout. The activity, negative = inhibition in [4] was -8.03% (inactive). Besides, the max response is -7.49% in [10] (setting [14]) and 0.42% in experiment [10] (setting [15]). Also, the result in experiment [11] was inactive.
In the case of `O=C(c1ccco1)N1CCC2(CC1)CCN(C(c1ccccc1)c1ccccc1)CC2`, the Potency is > 11.4 µM (inactive) in experiment [1], > 46 µM (inactive) in experiment [5], 12.6 µM (active) in experiment [9] and 5.01 µM (active) in experiment [12]. For the same compound, the results for the activity change, negative = inhibition in experiment [2] and in experiment [10] were 0.867% (inactive) and 3.39% (inactive), respectively. Also, the Potency entry in experiment [3], in [6], in experiment [7] and in experiment [8] was “inactive” in each case. In [4], the activity, negative = inhibition was -7.63% (inactive). Also, the max response in experiment [10] (setting [14]) came out at 7.88%; in [10] (setting [15]), 15%. For the same compound, the result in [11] was inactive.
Regarding `CC(C)CN1CCCC2(CCN(S(=O)(=O)c3ccccc3)CC2)C1`, the Potency in experiment [1] is > 11.4 µM (inactive); in [5], > 46 µM (inactive). Besides, the activity change, negative = inhibition in [2] was 1.33% (inactive); in experiment [10], 2.73% (inactive). Moreover, the Potency entry in experiment [3], in experiment [6], in experiment [7] and in experiment [9] was “inactive” in each case. In addition, the activity, negative = inhibition in experiment [4] was 0.203% (inactive). Besides, the max response in [10] (setting [14]) was 12.5%; in experiment [10] (setting [15]), 15.5%. In experiment [11], the result was inactive.
`c1ccc(C(c2ccccc2)N2CCCC3(CCNCC3)C2)cc1`: the Potency is > 11.4 µM (inactive) in experiment [1], 7.94 µM (active) in [3], > 46 µM (inactive) in experiment [5] and 1.26 µM (active) in experiment [8]. Further, the activity change, negative = inhibition in experiment [2] is -3.1% (inactive); in [10] it was -1.73% (inactive). Moreover, the activity, negative = inhibition in experiment [4] is 4.89% (inactive). The Potency entry in experiment [6], in [7] and in experiment [9] was “inactive” each time. The activation in [13] is 19.3% (inactive). Further, the values for the max response in [10] (setting [14]) and in [10] (setting [15]) were -12.4% and -10.8%, respectively. Besides, in [11], the result was inactive.
